KCNQ2 enhance – enhances the rat KCNQ2 potassium channel; O88943; CHO-K1 KCNQ2, FluxOR thallium flux fluorescence; stronger effect = higher value; B-score at 10 µM; actives 0.54% (n = 310,000);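 active means fluorescence ratio B-score at least 3 SD of library B-scores, with initial fluorescence B-score within 3 of them, cut at about 5.3 in these data; same plate scores as AID 2156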;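 further: B-score of peak minus minimum over baseline fluorescence ratio after K+ and Tl+ stimulus; positive B-score means potentiation of KCNQ2 with more thallium influx and brighter signal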
Target sequence (O88943 whole entry, looked up): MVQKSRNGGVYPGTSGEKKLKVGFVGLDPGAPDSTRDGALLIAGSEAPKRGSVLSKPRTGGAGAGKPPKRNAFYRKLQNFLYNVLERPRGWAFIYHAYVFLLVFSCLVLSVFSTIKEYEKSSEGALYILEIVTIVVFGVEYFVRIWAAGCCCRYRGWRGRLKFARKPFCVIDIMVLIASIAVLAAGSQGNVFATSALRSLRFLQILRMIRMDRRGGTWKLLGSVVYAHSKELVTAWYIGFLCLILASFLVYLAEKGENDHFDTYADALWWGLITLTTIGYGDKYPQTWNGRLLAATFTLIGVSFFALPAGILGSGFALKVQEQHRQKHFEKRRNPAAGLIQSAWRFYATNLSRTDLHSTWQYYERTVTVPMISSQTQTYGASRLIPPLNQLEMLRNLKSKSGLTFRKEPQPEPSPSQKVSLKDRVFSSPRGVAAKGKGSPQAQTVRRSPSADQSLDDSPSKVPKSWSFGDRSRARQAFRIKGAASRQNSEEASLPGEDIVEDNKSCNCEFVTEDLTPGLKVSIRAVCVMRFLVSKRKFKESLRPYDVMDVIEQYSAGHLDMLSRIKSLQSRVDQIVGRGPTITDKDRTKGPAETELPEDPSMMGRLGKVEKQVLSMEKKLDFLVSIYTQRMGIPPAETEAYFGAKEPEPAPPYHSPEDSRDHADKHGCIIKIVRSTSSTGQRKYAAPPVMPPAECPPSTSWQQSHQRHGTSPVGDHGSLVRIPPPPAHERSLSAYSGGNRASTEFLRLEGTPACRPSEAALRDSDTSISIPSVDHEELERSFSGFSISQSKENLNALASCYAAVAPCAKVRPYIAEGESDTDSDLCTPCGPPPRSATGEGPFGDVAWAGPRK
KCNQ2 inh – KCNQ2 (rat) channel inhibition. CHO-K1 KCNQ2, FluxOR thallium flux, 20 min; stronger effect = lower value. actives 1.1% (n = 310,000). B-score at 10 µM;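 active means fluorescence ratio B-score at most minus 3 library SDs, with starting brightness B-score within 2 library SDs, cut at about -5.5 in these data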
Active calls of the source: *; i = inactive; · = no result given. A selection: hits, their analogues and other compounds. The true share with any hit is near 1.6%.

SMILES | KCNQ2 enhance | KCNQ2 inh
COc1ccc(C2CC(c3ccccc3)Nc3nc(NC(=O)c4cccs4)nn32)cc1 (configuration not stated) | 0.27 | i
COc1cccc(C(C(=O)NC2CCCC2)N(C(=O)c2csnn2)C2CC2)c1 (configuration not stated) | 1.7 | i
NC(=O)CCn1c2ccccc2c2ccccc21 | 0.2 | i
COc1ccccc1N=NC1=C(O)CC(C)(C)CC1=O | · | i
COc1ccc(C(=O)Nn2c(SCc3ccc([N+](=O)[O-])cc3)nc3ccccc3c2=O)cc1 | -6.2 | -6.2*
CCN1C(=O)/C(=C\c2ccco2)C(C(=O)OC)=C1C | 0.9 | i
Cc1ccc(S(=O)(=O)N(Cc2ccc(Cl)cc2)c2ccccc2C(=O)NCc2ccco2)cc1 | · | i
O=C(NC1CC1)C1=C[C@H](c2csc3ccccc23)C[C@H](OCc2ccc(CO)cc2)O1 | · | i
Cc1cccc(-c2nc(NCCCN3CCOCC3)c3ccccc3n2)c1 | -5.9 | -5.9*
O=C(NCc1ccccn1)c1cc(Cl)ccc1OCc1ccccc1 | · | i
COC(=O)C(CC(=O)c1ccc(Cl)cc1)c1ccc(C)cc1 (configuration not stated) | -6.5 | -6.5*
N#Cc1ccncc1S(=O)c1ccc(Cl)cc1 (configuration not stated) | · | i
CCOC(=O)C1=NNC(C(=O)c2ccccc2)C1c1ccc(C)cc1 (configuration not stated) | · | i
OC(CNCc1cccc(Br)c1)c1ccccc1 (configuration not stated) | 0.38 | i
O=C1NC2(Nc3ccccc31)C(=O)Nc1ccccc12 (configuration not stated) | 0.11 | i
O=C(N[C@@H](Cc1ccccc1)C(=O)OCC(=O)N1CCOCC1)c1cccs1 | 0.12 | i
Cc1ccc(-n2ncc3c2CCCC3NC(=O)CCCN2CCCCC2=O)cc1C (configuration not stated) | · | i
Cc1cc(C(=O)CSc2nc3ccccc3[nH]2)c(C)n1C | · | i
O=C(/C=C/c1ccc(Cl)cc1)N1CCN(Cc2ccccc2)CC1 | · | i
COc1ccccc1NC(=O)C(=O)NCC(c1ccco1)N1CCc2ccccc2C1 (configuration not stated) | · | i
COc1ccccc1NC(=O)c1sc2ncn(Cc3ccccc3C)c(=O)c2c1C | -5.8 | -5.8*
COc1ccc(C(=O)NN/C(C)=C/C(=O)C(F)(F)C(F)(F)C(F)(F)F)cc1 | 10* | i
Cc1[nH]c2ccc(C(=O)N3CCN(c4cccc(Cl)c4)CC3)cc2c1C | -6.2 | -6.2*
CCN(C(=O)/C=C/c1ccc2c(c1)OCO2)c1ccccc1 | -6 | -6*
COC1(OC)C(/C=C/c2ccc(C)cc2)C(C#N)(C#N)C1(OC)OC (configuration not stated) | -7.5 | -7.5*
SMILES | KCNQ2 enhance | KCNQ2 inh
CCCCCCOC1(c2ccccc2)OC(=O)c2ccccc21 (configuration not stated) | · | i
N=c1c2c(-c3ccccc3)c(-c3ccccc3)oc2ncn1CCN1CCOCC1 | · | i
Cc1ccc(-n2cc(-c3ccccc3)c3c(N4CCOCC4)ncnc32)cc1 | · | i
Cn1c(-c2ccccc2)cc(=O)c2ccccc21 | · | i
O=S(=O)(NCCCN1CCOCC1)c1ccc(Cl)cc1 | 8* | i
O=C(COc1ccccc1)OC(C(=O)c1ccccc1)c1ccccc1 (configuration not stated) | 1.7 | i
c1ccc(SCc2cn(C[C@H]3CC[C@@H]([C@@H]4CC[C@H](Cn5cc(CSc6ccccc6)nn5)O4)O3)nn2)cc1 | · | i
CCOC(=O)c1c(NC(NC(C)=O)C(Cl)(Cl)Cl)sc2c1CCCC2 (configuration not stated) | -6.5 | -6.5*
O=C(CN1C(=O)COc2ccc(S(=O)(=O)N3CCCC3)cc21)NC1CC1 | · | i
COC(=O)C1=C(C)N(Cc2ccccc2)C(=S)N[C@H]1c1cccc(F)c1 | · | i
COc1cccc(-n2c(SCc3cc(=O)oc4cc(O)c(O)cc34)nc3ccccc3c2=O)c1 | -6.1 | -6.1*
Cc1cccnc1Nc1nc(-c2ccc(F)cc2)cs1 | -7.2 | -7.2*
COc1cc(C(=O)NC(C(=O)Nc2cccc(C(C)=O)c2)C(C)C)cc(OC)c1OC (configuration not stated) | 0.03 | i
O=C(NC1=C(Nc2ccc(Cl)cc2)C(=O)c2ccccc2C1=O)c1ccccc1 | · | i
CCN(CC)C(=S)SCC(=O)NC12CC3CC(CC(C3)C1)C2 | 8.8* | i
CCCOc1cccc(-c2cc(C(=O)N/N=C/c3cccnc3)c3ccccc3n2)c1 | -5.8 | -5.8*
CC(C)CCNC(=O)C1CCC(CNc2c(N3CCCC3)c(=O)c2=O)CC1 (configuration not stated) | · | i
CC(=O)Nc1ccccc1OCC(=O)NCCC1=CCCCC1 | 1.3 | i
COc1cc(/C=C(/C(=O)c2cccs2)c2nc3ccccc3[nH]2)cc(OC)c1O | -6.1 | -6.1*
FC(F)(F)c1ccc(C2[C@H]3CN(Cc4ccc(-c5ccccc5)cc4)[C@H](c4ccccc4)C34CC2(c2cccnc2)C4)cc1 (some centres not stated) | 1 | i
CSc1sc(C(=O)N(C)C)c2c1S(=O)(=O)N(C)c1ccccc1-2 | 1.4 | i
Cc1c(CN2CCC(n3nccc3NC(=O)C3CCOC3)CC2)[nH]c2ccccc12 (configuration not stated) | 0.76 | i
CCOC(=O)CSc1nc2ccccc2c(=O)n1CC1CCCC1 | -6.1 | -6.1*
Cc1cccc(Oc2ccccc2NC(=O)CN2C(=O)NC3(CCCC3)C2=O)c1 | 4.4 | i
CCOc1ccc(/C=C2/SC(=O)NC2=S)cc1 | 26* | i
SMILES | KCNQ2 enhance | KCNQ2 inh
COc1ccc(NC(C)=O)cc1S(=O)(=O)NC1CCSc2ccccc21 (configuration not stated) | 1.3 | i
CCOC(=O)CCc1c(C)nc2c(c(C)nn2C(C)(C)C)c1C | -7.8 | -7.8*
COc1cc(C(=O)Nc2ccc(Nc3ccccc3)cc2)cc(OC)c1OC | · | i
Cc1ccccc1COn1nnc2ccc(S(=O)(=O)N3CCOCC3)cc21 | -6.7 | -6.7*
O=c1c2ccccc2nc(-c2ccccc2)n1O | 0.66 | i
CCOc1ccc(/C=C2\SC(=S)NC2=O)cc1OC | 3.8 | i
Clc1cc(Cl)cc(CSc2nnc(-c3sccc3-n3cccc3)o2)c1 | -5.9 | -5.9*
CCOc1ccccc1NC(=O)COc1ccc2ccc(=O)oc2c1 | · | i
Cc1cc(=S)nc(-c2ccccn2)[nH]1 | 2.4 | i
CC(C)(C)C(=O)Nc1c2c(nn1-c1ccccc1)CSC2 | -8.2 | -8.2*
O=c1ccc(-c2ccc(S(=O)(=O)Nc3ccc(F)cc3)s2)n[nH]1 | · | i
Cc1ccnc(OC(C(=O)O)C(OCc2ccccc2)(c2ccccc2)c2ccc(C(F)(F)F)cc2)n1 (configuration not stated) | -6.1 | -6.1*
CCOC(=O)Cn1nnc2c(sc3nc4c(c(-c5ccc(Cl)cc5)c32)CCC4)c1=O | -6.7 | -6.7*
COc1cc2c(cc1OC)CN(c1ccc(-c3ccccc3OC)nn1)CC2 | · | i
O=C(/C=C/c1ccccc1)N(c1ccccn1)C1CCCCC1 | · | i
Cc1cccc(C)c1NC(=O)c1c(-c2ccccc2)noc1C | -5.7 | -5.7*
